M1 ag parental – counter-screen for M1 agonists: effect in parental CHO-K1 cells; activation, % at 3 µM; Fluo-8 calcium fluorescence; scaled to maximal ATP response, vehicle zero; AID 602248; actives 0.48% (n = 360,000); in the data active means activation above about 15%;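 further: untransfected CHO-K1 host cells lacking M1 receptor as counterscreen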
CHO-K1 Ca antag – M1 antagonist counterscreen hit in parental CHO-K1 cells. inhibition, % at 3 µM. AID 602250. actives 0.6% (n = 360,000). ATP-induced calcium, Fluo-8 fluorescence;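 active means inhibition above a per-plate cutoff, the plate's mean sample inhibition plus 3 SD, cut at about 24% in these data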;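 further: 0% = DMSO plus EC80 ATP and 100% = DMSO alone without ATP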
M1 PAM – human CHRM1 positive allosteric modulation; P11229; CHO-K1 hM1, Fluo-8 calcium fluorescence, ACh EC20; 0% = ACh EC20, 100% = maximal ACh; activation, % at 3 µM; actives 0.088% (n = 360,000); in the data active means activation above about 19%, passing the limit was not always enough
Target sequence (P11229 whole entry, looked up): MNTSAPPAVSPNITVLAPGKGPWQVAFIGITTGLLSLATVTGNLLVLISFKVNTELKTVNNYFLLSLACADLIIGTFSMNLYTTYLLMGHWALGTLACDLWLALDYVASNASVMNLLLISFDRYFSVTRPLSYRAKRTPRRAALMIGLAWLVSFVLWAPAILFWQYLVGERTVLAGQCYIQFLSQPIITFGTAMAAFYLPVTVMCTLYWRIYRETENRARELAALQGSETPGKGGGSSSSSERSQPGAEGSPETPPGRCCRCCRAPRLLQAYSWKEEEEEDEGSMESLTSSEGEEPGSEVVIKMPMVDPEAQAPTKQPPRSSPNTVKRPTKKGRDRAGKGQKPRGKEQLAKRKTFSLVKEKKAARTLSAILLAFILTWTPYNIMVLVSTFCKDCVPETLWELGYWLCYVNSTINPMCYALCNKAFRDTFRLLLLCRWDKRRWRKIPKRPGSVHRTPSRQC
M1 ag – agonists of human M1 muscarinic receptor; P11229; CHO-K1 hM1, Fluo-8 calcium fluorescence, agonist mode; 0% DMSO, 100% acetylcholine EC100; activation, % at 3 µM; actives 0.33% (n = 360,000); AID 588814;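 active means activation above the run's mean compound activation plus 3 SD, cut at about 16% in these data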;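 further: peak over basal fluorescence ratio within a 140 s kinetic read after compound addition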
M1 PAM parental – nonselective activator or artifact in parental CHO-K1 calcium assay; ATP EC20, Fluo-8 calcium fluorescence; 0% at ATP EC20, 100% at ATP max; activation, % at 3 µM; actives 0.02% (n = 360,000); AID 602247;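 active means activation above the run cutoff, the mean activation of all test compounds plus 3 SD, cut at about 40% in these data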;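 further: peak over basal fluorescence ratio in a 140 s read after ATP addition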
CHRM1 antagonist – antagonists of human M1 muscarinic receptor | AID 588852 | P11229 | inhibition, % at 3 µM | CHO-K1 hM1, Fluo-8 calcium fluorescence, ACh EC80 antagonist | actives 1.3% (n = 360,000);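 active means percent inhibition above its own plate's cutoff, namely the mean of that plate's compound wells plus 3 SD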;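 further: peak over basal fluorescence ratio during 140 s after agonist addition; 0% = ACh EC80 plus DMSO and 100% = DMSO alone without agonist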
* = called active by the depositor. A selection: hits, their analogues and other compounds. The true share with any hit is near 2.3%.

SMILES	M1 ag parental	CHO-K1 Ca antag	M1 PAM	M1 ag	M1 PAM parental	CHRM1 antagonist
CCC/C=N/O	0	-4	3	2	3	-6
O=C(c1cccc2ccccc12)C1CCCN(Cc2ccon2)C1 (stereo unspecified)	1	-11	3	-3	8	-7
Cc1ccc(/C=C2/C(=O)NC(=O)N(CC3CCCO3)C2=O)s1 (stereo unspecified)	19*	1	13	-7	14	-3
CCOC(=O)C1(CCc2ccccc2)CCN(Cc2cccc3c2OCO3)CC1	5	10	-34	-13	-3	34*
O=C1NC(=O)N(c2ccccc2F)C(=O)/C1=C/c1ccc(Sc2nc3ccccc3[nH]2)o1	16*	15	-9	17*	-13	10
CCOC(=O)c1ccc(NC(=O)N2C[C@@H]3C[C@@H](C2)c2cccc(=O)n2C3)cc1	0	25*	-10	-14	-18	19
COC(=O)C1=C(c2ccccc2)C[C@@H]2CC[C@H]1N2C	0	-10	-31	-8	18	60*
COC(=O)C1=C(c2ccc(Cl)c(C(F)(F)F)c2)C[C@@H]2CC[C@H]1N2C	0	-3	-30	-8	8	32*
O=C(N=Nc1c(O)[nH]c(=O)[nH]c1=O)C1COc2cc3ccccc3cc2O1 (stereo unspecified)	0	20	0	-1	-14	3
COC(=O)C1=C(c2ccc(C(C)=O)cc2)C[C@@H]2CC[C@H]1N2C(=O)N1CCCCC1	1	-9	10	-8	19	-8
CCOP(=O)(/C=C(\Cl)c1ccccc1)C(O)c1ccc(F)cc1 (stereo unspecified)	2	-12	3	-2	6	-2
C/C(=N\NC(=S)Nc1ccccc1)c1c(O)n(C)c(=O)n(C)c1=O	22*	-4	9	-7	25	-5
COc1cccc(C2(O)CCN(Cc3ccncc3)CC2)c1	0	24*	8	-6	-8	-5
c1cc2c(cc1[C@H]1OCC3C1CO[C@@H]3c1ccc3c(c1)OCO3)OCO2 (stereo partly specified)	2	-6	3	2	6	-10
COC(=O)c1cccc(NC(=O)N2C[C@H]3C[C@@H](C2)c2cccc(=O)n2C3)c1	0	8	4	-2	-8	-5
Cn1cc(C(=O)OCC(=O)NC2(C#N)CCCC2)c2ccccc21	0	3	-7	-5	-13	16
CC(=NCCO)c1c(O)n(C2CCCCC2)c(=O)[nH]c1=O	0	-13	4	-2	16	-1
CC(=O)Nc1cccc([As](=O)(c2cccc(NC(C)=O)c2)c2cccc(NC(C)=O)c2)c1	0	-12	15	0	1	-17
O=C(COc1ccccc1Cl)N1CCCC(N2CCN(c3ccc(F)cc3)CC2)C1 (stereo unspecified)	15*	15	-3	-2	7	0
CCC(CO)(C(=O)OC1C[N+]2(C)CCC1CC2)c1ccccc1 (stereo unspecified)	0	4	-33	-14	3	99*
CC1CC2(C)C(CCC3C2CCC2(C)C(OP(=O)(N4CC4)N4CC4)CCC32)CC1=O (stereo unspecified)	1	-1	4	-7	8	102*
O=C(c1cccc(C(F)(F)F)c1)C1CCCN(Cc2ncc[nH]2)C1 (stereo unspecified)	1	-10	-29	-13	17	17
COC(C)(C)CCCC(C)C/C=C/C(C)=C/C(=O)OC(C)C (stereo unspecified)	2	-14	0	-5	7	-7
CCCCn1nnnc1C(c1cccc2ccccc12)N1CCC2(CC1)C(=O)NCN2c1ccccc1 (stereo unspecified)	0	30*	9	2	-8	-3
CC(C)(C)c1cc(C=C(C#N)C#N)cc(C(C)(C)C)c1O	10	31*	-15	11	6	45
SMILES	M1 ag parental	CHO-K1 Ca antag	M1 PAM	M1 ag	M1 PAM parental	CHRM1 antagonist
CC(C)Nc1ccc(Nc2ccccc2)cc1	0	3	-25	-8	2	53*
O=C1NC(=O)C(=Cc2ccc(-c3ccc(F)cc3O)o2)C(=O)N1	5	-11	0	38*	26	47*
COC(=O)C1=C(c2ccc(F)cc2OCc2ccccc2)C[C@@H]2CC[C@H]1N2C	5	-13	-11	-8	8	13
Cc1ccc(S(=O)(=O)N2CCN(C(=O)COC(=O)Cc3ccccc3)CC2)c(C)c1	1	5	-5	-3	-25	12
COC(=O)C1=C(c2ccc(-c3ccccc3)c(F)c2)C[C@@H]2CC[C@H]1N2C(=O)NCc1ccco1	-1	-9	-3	-7	-5	11
O=C1NC(=O)N(c2ccc3c(c2)OCO3)C(=O)/C1=C\c1ccc(N2CCCCC2)o1	3	25*	-9	0	-9	5
CC(C)Oc1cccc(C(=O)C2CCCN(Cc3ccon3)C2)c1 (stereo unspecified)	19*	-4	0	-7	-4	3
C[C@@H]1CN([C@H](C)CO)C(=O)CCCn2nncc2CO[C@@H]1CN(C)C(=O)Oc1cccc2ccccc12	0	4	5	-3	-10	-10
CN1CCC(O)(c2ccc(Cl)cc2)C(C(=O)c2ccc(Cl)cc2)C1 (stereo unspecified)	-1	9	-25	-10	-4	30*
COC(=O)C1=C(c2ccc(Cl)c(C(F)(F)F)c2)C[C@@H]2CC[C@H]1N2C(=O)NCc1ccco1	-1	-13	4	-11	1	-5
COc1ccc(C(=O)C2CCCN(CC3CCCCC3)C2)cc1OC (stereo unspecified)	0	0	-33	-11	0	78*
CC1OC(C[N+](C)(C)C)CC1O (stereo unspecified)	7	4	-13	114*	10	88*
COc1ccc(C(O)(c2ccccc2)c2ccncc2)cc1 (stereo unspecified)	0	-19	3	-9	-3	-5
O=c1[nH]c(=S)n(CCC2=CCCCC2)c(O)c1C=NCCCn1ccnc1	0	25*	-17	-5	-6	30*
O=c1cc(C(F)(F)F)c2cc3c4c(c2o1)CCCN4CCC3	89*	59*	-24	120*	-9	67*
CCCCCc1cc(O)c2c3c(c(=O)oc2c1)CN(C)CC3	10	-7	-3	-2	26	9
O=c1[nH]c(=S)n(-c2ccccc2Cl)c(O)c1C=NCCN1CCNCC1	3	-9	-13	39*	5	26
Clc1ccc(CCNCc2ccncc2)c(Cl)c1	16*	-2	10	0	0	-17
CSc1ccc(CN2CCN(Cc3ccccc3Cl)CC2)cc1	0	-3	-5	-5	1	5
O=C1/C(=C\c2ccc(Cl)c(Cl)c2)N2CCC1CC2	3	-4	0	-2	15	2
